# Source: PubChem (several laboratories)
# Mdm2-MdmX inh: human Mdm2/MdmX binding inhibition; O15151+Q00987; SaOS-2 split-luciferase Mdm2/MdmX complementation, luminescence; inhibition, % at 8 µM; 330,000 compounds, 3% hits; AID 485346;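 active = inhibition of at least 50% at 8 µM in the primary screen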
# Peg3 prom inh: reduces Peg3 promoter-driven luciferase expression in HeLa | HeLa PEG-Prom luciferase reporter, luminescence, overnight | inhibition, % at 20 µM | 360,000 compounds, 1.7% hits | AID 588405;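 active = inhibition of at least 50% at 20 µM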
# KKLEB tox: CF airway cell cytotoxicity counter-screen; KKLEB CF airway cells viability, ATPlite luminescence, overnight; stronger effect = lower value; cells stimulated with P. aeruginosa culture filtrate; activity change (cytotoxicity), % at 5 µM; 360,000 compounds, 0.36% hits; AID 602141;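 active = corrected activity change at or below -50% at 5 µM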
# CF NFkB inh: blocks PAF-induced NF-kB reporter in cystic fibrosis cells. inhibition, % at 5 µM. 360,000 compounds, 0.86% hits. AID 588850. KKLEB NF-kB-GFP reporter, GFP fluorescence overnight;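 active = at least 50% inhibition at 5 µM, scaled per plate between neutral and stimulator controls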;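 also: PAF is a Pseudomonas aeruginosa culture filtrate used as stimulus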
# ABHD5 PLIN5 PPI: ABHD5-PLIN5 protein interaction inhibition; 360,000 compounds, 0.78% hits; Split G. princeps luciferase complementation, luminescence, 4 h; Q00G26+Q8WTS1; inhibition, % at 4 µM;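 active = inhibition above the mean inhibition across every tested compound plus 3 SD, cut at about 22% in these data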
# HIF-2a inh: inhibitors of HIF-2a. inhibition, % at 18.8 µM. 786-0 RCC cells HIF-2a reporter, luciferase luminescence, overnight. 360,000 compounds, 0.72% hits. AID 624352;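 active = inhibition of the luminescence signal of 40% or more relative to plate controls, in a single-dose primary screen at 18.75 µM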
# Mdm2 MdmX conf-1: confirmation of human Mdm2/MdmX interaction inhibitors | Mdm2-MdmX binding, luminescent assay | shares compounds with Mdm2-MdmX inh | 10,000 compounds, 55% hits | inhibition, % at 8 µM | AID 489028
# Full FLuc ctr: counter-screen for Mdm2/MdmX inhibitors: full-length luciferase. 6,200 compounds, 77% hits. inhibition, % at 8 µM. SaOS-2 full-length luciferase counterscreen, luminescence. shares compounds with Mdm2-MdmX inh;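 active = mean inhibition at 8 µM reaching about 37%, which flags the compound as non-specific, limit read from the data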;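 also: p53-null SaOS-2 cells with luciferase driven by a doxycycline-inducible promoter; compound on cells about two nights before reading with doxycycline added after day one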
# CF NFkB inh conf: CF NF-kB inhibition confirmation, single concentration; shares compounds with CF NFkB inh; KKLEB CF airway cells, PAF-induced NF-kB-GFP fluorescence, overnight; inhibition, % at 5 µM; 1,300 compounds, 64% hits; AID 602472;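 also: stimulus PAF is a Pseudomonas aeruginosa filtrate and not platelet activating factor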
# ABHD5 PLIN5 conf: confirmation of human ABHD5-PLIN5 interaction inhibitors; shares compounds with ABHD5 PLIN5 PPI; biochemical ABHD5-PLIN5 interaction, luminescence; inhibition, % at 4 µM; 2,200 compounds, 67% hits; AID 651612; in the data active = inhibition above about 23%
# HNF4 split-luc: HNF4 split-luciferase signal hit, counter-screen | inhibition, % at 4 µM | 2,200 compounds, 77% hits | AID 651674 | shares compounds with ABHD5 PLIN5 PPI | HNF4 dimerization, luminescence, biochemical;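 active = mean inhibition across replicate wells exceeding the computed hit threshold, cut at about 13% in these data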;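 also: light from luciferase halves that rejoin when HNF4 fusion proteins dimerize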
# Target sequence (P41235 whole entry, looked up, the tested form may be a part): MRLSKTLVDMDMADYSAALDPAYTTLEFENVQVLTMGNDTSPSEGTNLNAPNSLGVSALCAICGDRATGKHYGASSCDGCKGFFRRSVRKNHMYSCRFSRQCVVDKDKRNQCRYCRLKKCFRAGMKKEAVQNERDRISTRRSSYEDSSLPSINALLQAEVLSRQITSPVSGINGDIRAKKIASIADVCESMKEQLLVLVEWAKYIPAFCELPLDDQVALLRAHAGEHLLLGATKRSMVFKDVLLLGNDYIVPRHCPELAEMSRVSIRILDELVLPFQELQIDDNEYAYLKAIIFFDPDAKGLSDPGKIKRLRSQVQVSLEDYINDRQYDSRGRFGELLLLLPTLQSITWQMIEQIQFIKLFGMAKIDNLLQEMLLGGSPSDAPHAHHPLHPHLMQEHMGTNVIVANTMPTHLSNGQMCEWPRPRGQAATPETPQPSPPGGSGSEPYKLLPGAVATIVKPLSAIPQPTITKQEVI
# Mdm2 MdmX conf-2: confirmation of inhibitors of human Mdm2/MdmX interaction, set 2. shares compounds with HIF-2a inh. SaOS-2 split-luciferase Mdm2/MdmX complementation, luminescence. inhibition, % at 8 µM. 740 compounds, 99% hits;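 active = mean inhibition of the luminescence signal across two replicates at or above 26 percent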
# HIF-2a inh conf: confirmation of HIF-2a inhibitors; inhibition, % at 18.8 µM; shares compounds with HIF-2a inh; 786-0 RCC cells, HIF-2a luciferase reporter luminescence, overnight; 1,800 compounds, 56% hits;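 active = mean inhibition across four replicates of at least 40 percent at the single tested concentration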
# HIF-1a cs: counter-screen for HIF-2a inhibitors: HIF-1a inhibition in MiaPaCa-2 cells; shares compounds with HIF-2a inh; MiaPaCa-2 HIF-1a luciferase reporter, desferoxamine, overnight; inhibition, % at 18.8 µM; 1,800 compounds, 72% hits;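 active = mean inhibition of the reporter signal across four replicates at the single tested dose of 50% or more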
# Hits are given with their value; 0 = inactive; - = no result shown; ! = not active in a repeat. Compounds with a hit are over-represented: about 4.6% of the library has one in this group of screens. Rule as the data show it, unless noted: active = inhibition above about 40%; inactive = the rest.
SMILES,Mdm2-MdmX inh,Peg3 prom inh,KKLEB tox,CF NFkB inh,ABHD5 PLIN5 PPI,HIF-2a inh,Mdm2 MdmX conf-1,Full FLuc ctr,Mdm2 MdmX conf-2,others
O=C(COC(=O)C1CC2CCCC(C1)C2=O)Nc1ccc(Cl)cn1 (stereo not drawn),0,0,0,0,0,0,-,-,-,
CN(C)S(=O)(=O)c1cccc(NC(=O)c2cccc(S(=O)(=O)N3CCCCCC3)c2)c1,0,0,0,0,0,0,-,-,-,
CCOc1ccc(Br)cc1C1=NN(C(C)=O)C(c2ccc([N+](=O)[O-])s2)O1 (stereo not drawn),0,0,0,0,0,0,-,-,-,
N#Cc1c(N2CCCC(O)C2)nc(N)c2c(N)nc3c(c12)CC(=O)N3C12CC3CC(CC(C3)C1)C2 (stereo not drawn),90,0,0,58,0,0,69,44,91,
CCSc1nc2ccccc2n1C(=O)/C=C/c1ccc(OC)c(OC)c1,100,103,0,84,0,78,99,54,102,HIF-2a inh conf=0;HIF-1a cs=101
COc1cccc2c1C(CO)N1C(C#N)C3CC(C(=O)O)C(C1C2)N3C (stereo not drawn),100.3,108.1,-52.2,96.5,0,42.2,100.2,52.3,103.5,HIF-2a inh conf=0;HIF-1a cs=105.9
C=C(C)COC(=O)c1ccccc1C(=O)OCC1(C)CO1 (stereo not drawn),-,0,0,0,0,0,-,-,-,
Cc1cc(S(=O)(=O)Nc2ccc(C(=O)NC3CC3)cc2)ccc1F,-,0,0,0,0,0,-,-,-,
CC(=O)Nc1ccc(C(=O)N2CCCC(c3cc(C(=O)Nc4ccccc4)no3)C2)cc1 (stereo not drawn),-,0,0,0,0,0,-,-,-,
CCOCCCNC(=O)/C(C#N)=C/c1ccc(Cl)c([N+](=O)[O-])c1,73,105,0,0,0,92,0,-,-,HIF-2a inh conf=0;HIF-1a cs=102
COC(=O)[C@@]12CCCCN1[C@H](c1ccc(-c3cc(C(C)=O)cs3)c(OC)c1)[C@H]1C(=O)N(C)C(=O)[C@H]12,0,0,0,0,0,0,-,-,-,
COC(=O)c1c(-c2ccccc2)csc1NC(=O)c1c(-c2ccccc2)noc1C,97,0,0,0,0,0,95,53,99,
COc1ccc(/C=C2\N=C(SC)N(c3ccccc3OC)C2=O)cc1,98.4,0,0,0,0,0,94.5,47.2,100.0,
O=C(CC1S/C(=N/N=C/c2cccs2)NC1=O)Nc1ccc(Cl)cc1 (stereo not drawn),0,0,0,0,0,0,-,-,-,
COc1ccc(C2C(O)C(c3c[nH]c4ccccc34)=NN2C(=O)CCl)cc1 (stereo not drawn),98,117,-89,98,0,93,97,0,-,HIF-2a inh conf=88;HIF-1a cs=106
O=c1c2ccccc2nc(/C=C/c2cccc([N+](=O)[O-])c2)n1CCO,0,0,0,0,0,0,-,-,-,
O=C1CC(=O)Nc2cc(S(=O)(=O)Nc3ccc(F)cc3Cl)ccc2N1,0,0,0,0,0,0,-,-,-,
Cc1cc(C(=O)NNC(=O)CCCCC(=O)NNC(=O)c2cc(C)[nH]n2)n[nH]1,0,0,0,0,0,0,-,-,-,
CCN(CC)CCn1c(=N)n(CC(O)COc2ccccc2)c2ccccc21 (stereo not drawn),0,0,0,0,0,0,-,-,-,
CN1CCN(C(=O)C[C@H]2CC[C@H]3[C@@H](COC[C@@H](O)CN3C(=O)C3CCCC3)O2)CC1,-,-,-,-,0,0,-,-,-,
O=C(/C=C/c1ccc(Br)cc1)c1ccc(NC2=NCCCS2)cc1,100.7,107.6,0,55.8,88.6,66.9,0,77.1,-,CF NFkB inh conf=0;ABHD5 PLIN5 conf=95.0;HNF4 split-luc=83.9;HIF-2a inh conf=0;HIF-1a cs=107.2
O=C(CCCCCn1c(=S)[nH]c2ccc(Br)cc2c1=O)NCC1CCCO1 (stereo not drawn),0,0,0,0,0,0,-,-,-,
Cc1ccccc1NC(=O)Cc1nc(COC(=O)c2ccc(S(C)(=O)=O)c([N+](=O)[O-])c2)cs1,97,101,0,77,27,0,94,57,100,CF NFkB inh conf=0;ABHD5 PLIN5 conf=35;HNF4 split-luc=42
CCn1c(=O)oc2cc(NC(=O)CCl)ccc21,66.2,0,0,0,0,40.2,0,-,-,HIF-2a inh conf=0;HIF-1a cs=84.1
COc1ccc(C(=O)O/N=C(\N)Cc2ccc(Cl)cc2)cc1OC,100,113,0,0,0,62,93,42,-,HIF-2a inh conf=0;HIF-1a cs=0
SMILES,Mdm2-MdmX inh,Peg3 prom inh,KKLEB tox,CF NFkB inh,ABHD5 PLIN5 PPI,HIF-2a inh,Mdm2 MdmX conf-1,Full FLuc ctr,Mdm2 MdmX conf-2,others
CC(C)Cn1c([N+](=O)[O-])nc2c1c(=O)[nH]c(=O)n2C,0,0,0,0,0,0,-,-,-,
NC(=O)Cc1ccc(OCc2nn[nH]n2)cc1,-,0,0,0,0,0,-,-,-,
O=C(NCCN1C(=O)S/C(=C\c2ccc(Cl)c([N+](=O)[O-])c2)C1=O)C1=COCCO1,95.6,93.2,0,0,0,43.5,57.6,57.3,-,HIF-2a inh conf=0;HIF-1a cs=104.4
COC(=O)c1cc(=O)n(CCc2ccc(OC)c(OC)c2)c(=Nc2ccc(F)c(Cl)c2)s1,84,99,0,0,0,75,0,-,-,HIF-2a inh conf=0;HIF-1a cs=96
Cn1c(=O)n(C)c2cc(NC(=O)CCl)ccc21,69.4,0,0,0,0,51.0,67.0,45.7,-,HIF-2a inh conf=0;HIF-1a cs=80.9
Cc1ccc(S(=O)(=O)Nc2ccc(O)c(Sc3ncn[nH]3)c2)cc1,0,0,0,0,0,0,-,-,-,
O=C(Nc1ccccc1)c1cc(C2CCCCN2C(=O)CCc2ccccc2)on1 (stereo not drawn),-,0,0,0,0,0,-,-,-,
Cc1ccc(C(=O)NCCN2C3=NC[C@H](C(C)C)N3C[C@H]2Cc2ccc(O)cc2)cc1Br,0,0,0,0,0,0,-,-,-,
CCOC(=O)c1sc(NC(=O)c2cc(-c3ccc(C)cc3)nc3ccccc23)c(C#N)c1C,76,0,-62,0,0,0,92,50,97,
COc1ccccc1C(=O)COC(=O)CNS(=O)(=O)c1ccc(C)c(C)c1,0,0,0,0,0,0,-,-,-,
